Assay outcomes (PubChem BioAssay)
An excerpt weighted towards active compounds, which were near 11% of everything screened.
IMPase Li cell: IMPase inhibition in cells with lithium potentiation | CHO-M1 cells, IP1 TR-FRET (IP-One), carbachol + lithium | Potency, µM (series often up to 59.4 µM), usual class: inhibitors | 210,000 tested, 0.35% active; active = well fitted curve in the direction sought with a large enough effect; inconclusive = small, poorly fitted or top-dose-only effect, or another doubt; inactive = no such curve, though single readings can be large; an effect the other way counts as inactive or inconclusive;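 also: IP1 builds up when IMPase is blocked and the TR-FRET signal falls; nearly all actives have a fitted effect of over 50% in size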
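CHO cells stably expressing M1 receptor (2000/well) were cultured 16–30 h, then exposed to compounds with a small lithium addition for 30 min at 37C. IP1 was measured by TR-FRET competition; AC50 from Hill fits.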
IMPase cell inh: IMPase inhibition in cells. CHO-M1 cells, IP1 accumulation, HTRF TR-FRET ratio. inhibition (IP1 accumulation), % at 46.1 µM. 120,000 tested, under 10 active; active = well fitted curve in the direction sought with a large enough effect in the signal ratio, not every such curve was filed as active; inconclusive = small, poorly fitted or top-dose-only effect, or a change in a side signal; inactive = no such curve, though single readings can be large or run the other way; the % refers to the signal ratio;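 also: cells stimulated with carbachol in lithium chloride buffer; higher means more IMPase inhibition seen as more IP1 and lower FRET ratio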
Target sequence (P97697 whole entry, looked up): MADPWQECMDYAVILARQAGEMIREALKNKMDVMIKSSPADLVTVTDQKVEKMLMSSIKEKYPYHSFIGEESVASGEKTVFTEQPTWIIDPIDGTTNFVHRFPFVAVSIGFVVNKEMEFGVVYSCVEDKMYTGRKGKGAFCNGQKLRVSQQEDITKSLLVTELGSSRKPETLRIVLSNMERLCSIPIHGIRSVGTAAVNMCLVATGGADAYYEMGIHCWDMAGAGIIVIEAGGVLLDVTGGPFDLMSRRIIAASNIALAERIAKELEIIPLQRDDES
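Carbachol-driven Gq signalling in CHO-M1 cells (2000/well) generates IP1. Compounds that block IMPase raise IP1 and so reduce the FRET signal from Eu-anti-IP1 and d2-IP1 after a 10 min room-temperature lysis.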
ALDH1A1 inh: inhibitors of human aldehyde dehydrogenase 1A1; Purified ALDH1A1, NADH fluorescence, propionaldehyde substrate; Potency, µM (doses to about 75.3 µM), most hits filed as inhibitors; 220,000 tested, 7.3% active
HPGD block: inhibitors of human 15-hydroxyprostaglandin dehydrogenase (HPGD). purified HPGD, NADH fluorescence kinetic, PGE2 substrate. Potency, µM, most hits filed as inhibitors. 150,000 tested, 4.3% active. AID 894
Target sequence (P15428 whole entry, looked up): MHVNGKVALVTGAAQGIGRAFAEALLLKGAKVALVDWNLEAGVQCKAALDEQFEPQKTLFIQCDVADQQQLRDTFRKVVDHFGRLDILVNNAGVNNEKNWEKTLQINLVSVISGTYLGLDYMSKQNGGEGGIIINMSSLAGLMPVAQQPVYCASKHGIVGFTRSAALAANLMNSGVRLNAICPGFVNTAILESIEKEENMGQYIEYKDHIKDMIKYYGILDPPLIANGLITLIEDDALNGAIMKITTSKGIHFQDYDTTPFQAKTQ
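NADH formation kinetics: reaction with 30 uM PGE2 and 1 mM NAD+ (final), 20 nM enzyme, Tris-HCl pH 8 with Tween 20, after 15 min compound preincubation at room temperature. Fluorescence change, last versus first of five reads.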
ALOX12 inhib: blocks human 12-lipoxygenase activity; P18054; Potency, µM (titrated, usually from 57.1 µM), actives largely listed as inhibitors; 150,000 tested, 0.12% active; purified 12-hLO, xylenol orange hydroperoxide absorbance; active = well fitted curve in the direction sought with a large enough effect; inconclusive = small, poorly fitted or top-dose-only effect, or another doubt; inactive = no such curve, though single readings can be large; an effect the other way counts as inactive or inconclusive; also: nearly all actives have a fitted effect of over 55% in size
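Hydroperoxide output read as Fe(III)-xylenol orange absorbance, 573-to-405 nm ratio, after 30 min reaction with 40 uM arachidonic acid. Enzyme: 150 nM purified human 12hLO, 15 min compound preincubation; 25 mM Hepes pH 7.0, room temperature.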
PNC inhibitor: inhibitors of perinucleolar compartment assembly. activity change (PNC), negative = inhibition, % at 10 µM. PC3M PTB-GFP, PNC prevalence imaging, 16 h; hits give low values. 140,000 tested, 3.1% active;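 active = readout at or below -70, meaning at least 70% loss of cells showing the perinucleolar compartment, a nuclear body marking cancer cells; inconclusive = readout between -30 and a set limit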
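PC3M cells stably expressing PTB-GFP, 750–1000 cells/well, treated 16 h at 37 °C with compound (23 nl of library stock), in duplicate. After paraformaldehyde fixation and Hoechst stain, imaged at 20x; PNC prevalence scored by image analysis.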
Hits are given with their value; i = inactive; ? = inconclusive; nt = not tested or not shown; [ ] = another dose, or the depositor's remark. Unless noted, calls follow the shape of the dose curve; as a rule, active = well fitted inhibition curve with a large enough effect (not every such curve was filed as active); inconclusive = small, poorly fitted or top-dose-only effect, or another doubt; inactive = no such curve, though single readings can be large or run the other way.

SMILES	IMPase Li cell	IMPase cell inh	ALDH1A1 inh	HPGD block	ALOX12 inhib	PNC inhibitor
COC(=O)CN(c1c(C)cccc1C)S(C)(=O)=O	i	i	i	i	i	-86
O=C(OCC(=O)N1CCN(S(=O)(=O)c2ccc(Cl)cc2)CC1)c1ccc([N+](=O)[O-])o1	i	nt	25µM	nt	nt	nt
CCN1C(=O)N/C(=C/c2ccc(Sc3ccc(C)cc3)o2)C1=O	i	i	?	?	i	?
COc1ccc(COc2ccccc2C(=O)NCc2ccccc2)cc1F	i	nt	?	16µM	i	i
C/[N+]([O-])=C\CC(=O)c1ccc(-c2ccccc2)cc1	i	nt	28µM	nt	nt	nt
Cn1c(=O)c(-c2ccc(F)cc2)nc2cnc(N3CCOCC3)nc21	i	nt	?	nt	nt	nt
Cc1ccccc1-c1nccc(NCc2cccs2)n1	i	nt	?	nt	nt	nt
CN(C)S(=O)(=O)Oc1cccc(C(=O)Nc2cccc(Cl)c2)c1	i	i	0.79µM	i	i	i
CN1C(=O)/C(=C/c2ccc(O)c([N+](=O)[O-])c2)NC1=S	i	nt	11µM	nt	nt	nt
CC(=O)c1ccc(N2Cc3ccccc3/C2=N\C(=O)Nc2ccccc2)cc1	i	i	i	i	i	i
O=C(Nc1ccc(Cl)c(S(=O)(=O)N2CCOCC2)c1)c1cc(-c2ccccn2)nc2ccccc12	i	nt	i	nt	nt	nt
COc1ccc(NC(=O)Cn2c(C)cc(=O)c3ccccc32)cc1	i	nt	i	i	i	i
COc1ccc(Cl)cc1NC(=O)CSC1=Nc2ccccc2C2=NC(CCC(=O)NCc3ccco3)C(=O)N12 (configuration not stated)	nt	i	nt	nt	nt	nt
CCn1c2ccccc2c2nnc(NCCCO)nc21	i	nt	i[13.5 µM]	i	i[11.4 µM]	nt
COc1cccc(NC(=O)C(Cc2ccccc2)NC(=O)C2CCC(C)CC2)c1 (configuration not stated)	i	i	i	i	i	-119
CCc1ccccc1O	i	nt	i	i	i	nt
CN1CCN(C(=O)c2cc3nc(-c4ccccc4)cc(C(F)(F)F)n3n2)CC1	i	i	i	10µM	i	i
CCCCOC(=O)c1ccc(NC(=S)NC(=O)c2c(Cl)cnn2C)cc1	i	i	?	i	i	i
NCC(O)COc1cccc2ccccc12 (configuration not stated)	i	nt	i	nt	nt	nt
Cc1ccc(-c2cc(C(F)(F)F)n3ncc(C(=O)N4CCN(C)CC4)c3n2)cc1	i	i	?	?	i	-100
CS(=O)(=O)Nc1c(O)ccc2c1CCC[C@H]2C1=NCCN1	i	i	i	i	i	nt
CC1CCCC(C)N1C(=O)CSc1nnc(CSc2ncccn2)n1C (configuration not stated)	i	i	?	i	i	-100
CCCCn1c(SCC(=O)NCc2ccco2)nnc1-c1ccco1	i	i	20µM	i	i	i
CN(c1ccc(C(=O)NC2CC2)cc1)S(=O)(=O)c1ccccc1	i	i	i	13µM	i	i
CC(C)CNS(=O)(=O)c1ccc(NC(=O)Cn2nc(-c3ccc(F)cc3)ccc2=O)cc1	i	nt	i	7.94µM	i	i
SMILES	IMPase Li cell	IMPase cell inh	ALDH1A1 inh	HPGD block	ALOX12 inhib	PNC inhibitor
CCCN1C(=O)c2cc(C(=O)NCc3cccs3)ccc2C1O (configuration not stated)	i	i	?	i	i	i
Cc1nn(Cc2c(Cl)cccc2Cl)c(C)c1NC(=O)CCCn1nc([N+](=O)[O-])c(Cl)c1C	i	i	6.3µM	i	i	i
COc1cc2cccc(OC)c(=O)c2c(O)c1OC	i	nt	i	i	i	i
Cc1cccc(-n2nnnc2SCC(=O)c2cc(C)n(CC3CCCO3)c2C)c1 (configuration not stated)	i	i	7.9µM	i	i	i
O=Cc1ccsc1B(O)O	i	nt	i	i	i	nt
COc1ccc(C2C(C(=O)OCC(=O)N3CCCCC3)CCC(=O)N2c2ccc(OC)cc2)cc1 (configuration not stated)	i	i	?	i	i	i
CC/C(=N/Nc1ccccc1)c1cnnc(-c2ccccc2)n1	i	i	10µM	i	i	i
COc1cc(C2C(C#N)=C(C)NC3=C2C(=O)c2ccccc23)cc(OC)c1OC (configuration not stated)	i	i[1.84 µM]	i	i	i	-115.5
c1ccc(Cn2cc(CN3CCCO3)c(-c3ccc4c(c3)OCO4)n2)cc1	i	nt	?	nt	nt	nt
CN(C)c1ccc(NC(=O)c2cn(-c3ccccc3)nc2-c2cccs2)cc1	i	i	8.91µM	i	i	?
